# How the values were obtained:
# Test in all cases: PBM binding z-score (relative to random genomic background probes); higher = stronger binding; sequences stand for … in GC…GCGATTGACAGCGTAGAATGAAGG
# [1] = tested on: PPARg:RXRa DBDmut IVT, anti-RXR (DBD mutation: RXRa K156A/R161A, NR concentration 270 nM, RXRa partner concentration 90 nM)
# Method in brief: (§1)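 The probes on custom Agilent 4×180K protein-binding microarrays were double-stranded, with 34-nt variable regions bearing direct-repeat seeds, single-nucleotide variants, half-site ablations and random human genomic background sequences. Incubation lasted 1 h with ligand-free nuclear receptor dimers in PBS pH 7.4, 2% milk, 0.02% Triton X-100, 1 mM DTT, 0.2 mg/mL BSA and 0.4 mg/ml salmon testes DNA. Antibodies against each partner (one per run) detected bound dimers, and fluorescence scans were regression-normalized. Binding z-scores take the random background probes as reference.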
# [2] = tested on: PPARg:RXRa IVT, anti-PPARg (NR concentration 270 nM, RXRa partner concentration 90 nM)
# Method in brief: as §1
# [3] = tested on: PPARg DBDmut:RXRa IVT, anti-PPARg (DBD mutation: PPARg1 K132A/R137A, NR concentration 270 nM, RXRa partner concentration 90 nM)
# Method in brief: as §1
# [4] = tested on: PPARg DBDmut IVT, anti-PPARg (DBD mutation: PPARg1 K132A/R137A, NR concentration 270 nM)
# Method in brief: as §1
# [5] = tested on: PPARg homodimer (NR concentration 180 nM)
# Method in brief: as §1
# [6] = tested on: PXR:RXRa (NR concentration 270 nM, RXRa partner concentration 90 nM)
# Method in brief: as §1
# [7] = tested on: PXR homodimer (NR concentration 270 nM)
# Method in brief: as §1
# [8] = tested on: RARa:RXR (NR concentration 270 nM, RXRa partner concentration 90 nM)
# Method in brief: as §1
# [9] = tested on: RARa homodimer (NR concentration 270 nM)
# Method in brief: as §1
# [10] = tested on: RARb:RXRa (NR concentration 270 nM, RXRa partner concentration 90 nM)
# Method in brief: as §1
# [11] = tested on: RARb homodimer (NR concentration 270 nM)
# Method in brief: as §1
# [12] = tested on: RARg:RXRa (NR concentration 270 nM, RXRa partner concentration 90 nM)
# Method in brief: as §1
# [13] = tested on: RARg homodimer (NR concentration 270 nM)
# Method in brief: as §1
# [14] = tested on: RXRa DBDmut IVT, anti-RXR (DBD mutation: RXRa K156A/R161A, NR concentration 90 nM)
# Method in brief: as §1
# [15] = tested on: RXRa homodimer (NR concentration 180 nM)
# Method in brief: as §1
# [16] = tested on: THRa:RXRa (NR concentration 90 nM, RXRa partner concentration 90 nM)
# Method in brief: as §1
# [17] = tested on: THRa homodimer (NR concentration 90 nM)
# Method in brief: as §1
# [18] = tested on: VDR homodimer (NR concentration 270 nM)
# Method in brief: as §1
Sequence,PBM binding z-score [1],PBM binding z-score [2],PBM binding z-score [3],PBM binding z-score [4],PBM binding z-score [5],PBM binding z-score [6],PBM binding z-score [7],PBM binding z-score [8],PBM binding z-score [9],PBM binding z-score [10],PBM binding z-score [11],PBM binding z-score [12],PBM binding z-score [13],PBM binding z-score [14],PBM binding z-score [15],PBM binding z-score [16],PBM binding z-score [17],PBM binding z-score [18]
GTTTGTAGATCAAGGTTAAGAAAGACTAAGCTAA,1.8,1.93,1.34,0.524,1.43,0.822,1.11,1.21,2.12,1.24,0.79,0.774,0.839,0.638,0.913,1.44,0.453,0.645
ATATGTAGGTTAAGGATCATTCAGGTTGGTTCGC,7.22,7.16,3.09,2.12,1.49,1.19,0.266,1.13,1.1,1.2,0.849,0.99,0.991,0.797,1.42,1.42,0.728,1.16
AGAACGAGGGCAATGAGTTGATATCACGGGTGGC,3.27,2.39,0.947,-0.37,0.0848,1.68,4.4,0.557,-0.0418,1.95,1.12,1.33,1.45,2.15,1.2,1.17,-0.128,2.71
TTATCAAGGTGAAGGTCGTTGATCCCTCTGTAGA,2.89,3.99,1.51,0.341,1.18,1.66,0.515,2.18,-0.235,2.21,1.82,1.55,1.33,0.598,1.89,2.68,1.3,1.23
AGAACGAGGGGAATGAGTTGATAGCACGGGTGGC,1.5,0.636,0.108,0.301,0.561,-0.115,0.264,0.125,0.109,0.142,0.0648,0.0895,0.0667,0.224,0.437,0.0318,-0.151,0.812
AGTCAAAGTTGACTAGGTAACGTAAGATTCAGCT,1.93,2.8,0.549,0.744,-0.383,-0.11,-0.595,0.0496,-0.0612,1.13,0.0886,0.519,0.771,0.028,0.242,0.477,-0.555,-0.638
ACAGACAGGTGAGTGAAGTTAACTCAGCTGGACG,0.505,0.404,-0.391,-0.406,-0.447,-0.325,-0.705,-0.744,-0.259,0.258,-0.414,-0.0567,0.156,-0.397,0.359,-0.189,-1.01,-0.612
TCTGCTAGGTGAACGATGGTCAGCTAATCTGCTA,3.12,2.97,-0.708,-0.769,-0.746,-0.428,-0.962,-0.153,-1.26,0.881,0.159,0.144,0.337,-0.282,0.0585,0.529,-0.885,-0.782
CCGACTGGGGCAAAGTTACCATAACGCACAGCCA,3.71,3.42,-0.241,-0.589,0.229,-0.542,-0.263,-0.168,-0.168,0.462,-0.231,0.149,0.374,0.41,0.344,-0.336,-0.499,-0.275
CAAACTAGGTCAAAGGTCAAAGTCGAGCCAACCA,8.73,9.33,2.23,2.15,5.09,7.21,2.02,8.8,3.18,5.96,4.96,8.83,7.42,2.87,10.2,4.74,1.83,3.41
TCTCGGTGGACACGAAGGTCAGAGCTTTCCAGAG,1,0.976,-1.18,-1.31,0.842,1.38,-0.107,1.55,-0.711,2.57,3.04,2.19,1.97,0.131,1.55,1.39,-0.0519,-0.0711
GATACAGGGTCAGCTCGAGGCCAGAGTATGGAAA,1.36,2.36,-0.23,-0.691,1.54,3.47,-0.0374,3.66,-0.0976,4.12,3.45,6.05,4.74,1.23,4.4,3.83,0.628,0.917
ATCGAAAGGTCGACGAGGTGCGTATACACCGTTT,0.356,1.41,0.639,-0.109,1.06,3.37,-0.325,2.45,-0.212,3.79,2.58,3.76,3.9,0.716,4,2.46,-0.328,0.77
ATCTCTAGGTAAAGTTCAATGAAAGATCGATAGA,2.42,3.05,1.44,1.47,1.79,3.02,2.63,1.92,2.05,3.19,2.76,2.7,2.91,1.75,2.27,1.57,0.271,2.82
CATACAGGGTCAGCTAGGCCAGAGTTGGGACGGC,1.33,2.34,0.63,0.195,0.968,1.85,-0.0328,2.78,0.28,4.17,3.24,4.28,4.57,1.31,4.06,3.02,0.732,1.33
CCTTACGAGTCAAGGTTATAGCACGGGTGGTACG,-0.121,0.156,-0.0742,-0.146,1.14,0.823,0.506,0.888,0.784,1.07,1.07,0.83,0.637,0.174,1.07,1.58,0.715,0.529

Sequence,PBM binding z-score [1],PBM binding z-score [2],PBM binding z-score [3],PBM binding z-score [4],PBM binding z-score [5],PBM binding z-score [6],PBM binding z-score [7],PBM binding z-score [8],PBM binding z-score [9],PBM binding z-score [10],PBM binding z-score [11],PBM binding z-score [12],PBM binding z-score [13],PBM binding z-score [14],PBM binding z-score [15],PBM binding z-score [16],PBM binding z-score [17],PBM binding z-score [18]
ACTAGTTTGTCAGCTGAGGTCACACACAATTCGG,1.11,2.31,0.92,1.54,2.72,4.87,2.34,4.4,1.24,3.28,3.94,3.85,3.7,1.98,4.13,4.42,5.24,3.53
CGAACTAGGTCATCCAGGACACTGAATACATTGA,8.38,8.23,3.17,1.12,2.19,2.31,1.65,2.99,1.29,3.98,3.19,4.13,4.86,2.38,3.13,4.19,3,3.09
TAGCATAGGTCATTGGGCCAGTATAGTACGCATC,1.83,3.4,0.78,0.329,1.56,2.87,-0.00464,3.16,0.152,3.97,3.23,4.88,4.65,1.58,4.77,2.29,-0.526,0.622
ATCGACAGGTCGAAGGTGAGTATACCCACCCGAA,-0.979,1.09,0.369,-0.333,0.63,0.914,-0.44,1.5,-0.439,1.64,0.661,1.8,1.51,-0.283,2.37,0.716,-0.432,-0.198
GCTTACGGGTCAAAGGTAATAGCATGAATAGAAT,4.96,5.28,1.42,0.842,1.61,4.26,-0.182,6.23,0.248,3.87,2.5,5.3,4.22,1.97,6.87,3.07,-0.169,1.06
ATCTCTAGGGAAAAGTTCAGTGAATCCCGAGGAT,-0.096,1.64,0.313,0.383,0.686,1.42,0.706,0.616,0.196,1.77,2.03,1.23,1.69,0.323,0.636,0.24,-0.457,1.22
TCTTGTAGATCAATAGAGGTTAAAAAAGTGCGCT,1.82,1.24,0.792,0.476,0.579,2.56,0.23,1.79,0.767,0.762,1.19,0.821,0.586,0.81,1.39,2.21,-0.13,0.48
ATCTCTAGGTAAAAGTTCAGAGAATCCCGAGGAT,2.03,3.83,1.22,1.3,1.38,1.99,1.55,1.76,1.49,2.5,2.16,2.02,1.97,0.853,1.87,1.24,-0.00417,1.91
TAGCCTATGTCATGCGGGCCAGTATAGTGTCGGC,-0.318,0.0427,-0.339,-0.807,-1.01,-0.639,-1.13,-0.718,-1.4,0.113,-0.116,-0.1,-0.059,-0.904,0.0276,-0.313,-0.992,-0.661
ACAGACGGGTGATGAAGGTAACTCAGGCTATCAT,-0.229,0.424,0.246,-0.242,-0.329,-0.323,-0.116,-0.078,-0.0586,-0.204,-0.00116,-0.0351,0.218,-0.512,0.0942,0.536,0.269,-0.203
AGAATGAGGTTATACGTAGACCAGGGAAGAAAGT,4.22,2.41,0.544,0.658,0.197,0.906,0.447,1.48,0.232,1.43,0.866,1.63,1.19,1.61,2.16,1.98,0.296,0.999
TCTCGGAGGACACGAAGGTCAGAGCTTTCCAGAG,1.65,0.886,-0.279,-1.37,0.322,1.97,0.404,2.05,-0.212,3.38,3.78,2.79,3.63,0.904,1.69,2.87,0.784,1.03
TCTATCAGGCCAGAGGGTCACTCAAGAGGTACGG,1.69,1.3,-0.288,-0.122,1.01,1.83,0.211,2.39,0.259,2.52,2.89,2.92,2.44,0.811,2.56,2.29,0.348,1.16
ATCTCTAGGTAAAAGTTCAGTGAATCCCGAGGAT,1.99,3.82,1.42,1.8,1.4,2.14,1.95,1.64,0.604,2.42,2.42,1.68,2.06,0.516,1.54,1.24,0.375,1.7
CAAACTAGGTCAAGGTCAAAGACGGTTTGTGCCA,8.62,8.85,4.67,5.73,5.24,4.88,2.2,5,2.69,5.16,5.1,5.82,6.9,3.16,5.06,4.34,3.55,4.1
